The results in this text go back to PubChem BioAssay AID2596 (National Center for Advancing Translational Sciences (NCATS), 2010).

SMILES strings stand for the structures. Inconclusive results are not listed. The source made the active and inactive calls. Calls come from the whole dose curve; as a rule, active = well fitted inhibition curve with a large enough effect; inconclusive = small, poorly fitted or top-dose-only effect, or effect the other way; inactive = flat fitted curve, though single readings scatter.

Lysosomal acid glucosylceramidase (Homo sapiens), sequence (P04062 whole entry N409S): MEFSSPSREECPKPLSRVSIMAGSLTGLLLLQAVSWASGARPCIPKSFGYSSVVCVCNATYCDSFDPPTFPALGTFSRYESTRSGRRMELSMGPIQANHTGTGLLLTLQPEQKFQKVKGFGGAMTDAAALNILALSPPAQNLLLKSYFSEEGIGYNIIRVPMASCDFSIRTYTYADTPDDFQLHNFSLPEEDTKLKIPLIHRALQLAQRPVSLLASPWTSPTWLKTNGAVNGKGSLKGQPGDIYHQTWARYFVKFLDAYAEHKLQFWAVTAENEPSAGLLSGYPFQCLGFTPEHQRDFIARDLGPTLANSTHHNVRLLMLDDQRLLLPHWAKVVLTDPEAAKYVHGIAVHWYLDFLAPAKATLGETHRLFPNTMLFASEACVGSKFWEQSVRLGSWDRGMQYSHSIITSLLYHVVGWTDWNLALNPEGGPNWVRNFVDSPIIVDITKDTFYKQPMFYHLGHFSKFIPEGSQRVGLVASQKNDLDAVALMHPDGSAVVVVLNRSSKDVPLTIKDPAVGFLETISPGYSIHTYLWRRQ

The target of this assay is Lysosomal acid glucosylceramidase (Homo sapiens) (UniProt P04062). Briefly: qHTS Assay for Inhibitors and Activators of N370S glucocerebrosidase as a Potential Chaperone Treatment of Gaucher Disease: Purified N370S Glucocerebrosidase Cleavage of Glucosylceramide. Particulars: purified N370S GCase; series mostly up to 77.6 µM; activity change, negative = inhibition: at the top concentration. From the text:
NIH Chemical Genomics Center [NCGC]
NIH Molecular Libraries Probe Production Centers Network [MLPCN]
Assay Submitter (PI): Wei Zheng
Glucocerebrosidase (GC) catalyzes the hydrolysis of beta-glucocerebroside to glucose and ceramide in lysosomes. Mutations in the glucocerebrosidase gene result in Gaucher disease, an autosomal recessive lysosomal storage disorder. Many of the mutations encountered in patients with Gaucher disease are missense alterations that may cause misfolding, decreased stability and/or mistrafficking of this lysosomal protein. […] These inhibitors include iminosugar analogs and three non-iminosugar inhibitors identified from a previous HTS of 62,000 compounds with the wild type recombinant enzyme. However, the enhancement of enzyme activity by the chaperone action of an enzyme inhibitor must be balanced against the direct inhibition of the enzyme. An enzyme activator could also function as a chaperone by binding to the enzyme and helping to correct its misfolding and mistrafficking. While activators for GC have not yet been identified, they may have better therapeutic potential than inhibitors. Therefore the discovery and development of chemical activators may provide a new strategy for the chaperone therapy.
We have optimized a new assay using N370S mutant GC derived from the spleen of a Gaucher patient. […] In addition, the MLPCN compound library has expanded, which increases the chance of finding new and better probes.
This assay characterizes compound activity using purified, mutant enzyme cleavage of the native substrate for the enzyme instead of mutant enzyme from tissue homogenate. Compound activity differences may be due to the absence of endogenous cofactors found in tissue homogenate as well as inherent differences in enzyme stability and catalytic activity using the difference substrates.
NCGC Assay Protocol Summary:
This is an enzyme assay using glucosylceramide from soy (Avanti Polar Lipids Catalog #: 131304P) as the substrate and recombinant human glucocerebrosidase as the enzyme preparation. Upon hydrolysis of the substrate, the glucose product can be detected using the Amplex Red Glucose Oxidase Assay Kit (Invitrogen catalog #: A22189). The product of this reaction can be read with a fluorescence plate reader with an excitation at 573 nm and an emission at 610 nm. Data were normalized to the controls for basal activity (without enzyme) and 100% activity (with enzyme). The AC50 values were determined from concentration-response data modeled with the standard Hill equation.
Assay buffer for enzyme reaction: 50 mM citric acid (titrated with potassium phosphate to pH 5.9), 0.01% Tween-20 (pH 5.9 is an optimal condition for this enzyme assay)
Assay buffer for Amplex Red reaction: Tris-HCl, pH 7.5
1536-well assay protocol for the glucocerebrosidase assay:
(1) Add 2 ul/well glucocerebrosidase enzyme solution (5 nM final)
(2) Add 23 nL compounds in DMSO solution. The final titration was 0.7 nM to 77 uM.
(3) Add 1 ul of glucosylceramide solution (50 uM final)
(4) Incubate at 37C for 40 min
(5) Add 2 ul tris-HCl buffer with Amplex Red reagents
(6) Incubate 45 min at room temperature.
(7) Detect the assay plate in a ViewLux plate reader (PerkinElmer) with Ex=573 nm and Em=610nm.
Keywords: Glucocerebrosidase, beta-glucosidase, Gaucher Disease, pharmacological chaperone, chaperone therapy, high throughput screening, glucocerebrosidase inhibitor, MLSMR, MLSCN, NIH Roadmap, qHTS and NCGC
For `CCC(=O)OCCNc1nc(-c2ccccc2)nc2ccccc12`, the “activity change, negative = inhibition” value is 6.09% (inactive).

Regarding `COc1cccc(CN(C)c2nc(-c3cccs3)nc3ccccc23)c1`, the “activity change, negative = inhibition” value is -8.66% (inactive).

Regarding `NS(=O)(=O)c1ccc(S(=O)(=O)N2CCN(c3nc(-c4cccs4)nc4ccccc34)CC2)cc1`, the “activity change, negative = inhibition” value was -13.7% (inactive).

In the case of `O=S(=O)(c1cccc(C(F)(F)F)c1)N1CCN(c2nc(-c3cccs3)nc3cc(Cl)ccc23)CC1`, the “activity change, negative = inhibition” value was 6.21% (inactive).

Consider `CCCNC(=O)COC(=O)c1ccccc1OCC(=O)Nc1ccc(Br)cc1`, for which the “activity change, negative = inhibition” value is 7.88% (inactive).

As for `Clc1ccccc1-c1nccc(NCc2ccccc2)n1`, the “activity change, negative = inhibition” value is -2.27% (inactive).

As for `CC1(C)CC(=O)C2=C(C1)c1c(ccc3ccccc13)NC2c1ccc(Br)o1` (stereo not given), the “activity change, negative = inhibition” value is 13.7% (inactive).

In the case of `COc1ccc(N(CC(=O)NC2CCCCC2)S(=O)(=O)c2c(C)[nH]c(=O)[nH]c2=O)cc1`, the “activity change, negative = inhibition” value was -12.7% (inactive).

As for `c1ccc(CNc2nc(-c3cccs3)nc3ccccc23)cc1`, the “activity change, negative = inhibition” value is -24.4% (inactive).

As for `Cc1ccccc1-c1nccc(NCc2cccs2)n1`, the “activity change, negative = inhibition” value was 10.1% (inactive).

Regarding `CCOc1ccc(N(CC(=O)Nc2ccc(C)cc2)S(=O)(=O)c2c(C)[nH]c(=O)[nH]c2=O)cc1`, the “activity change, negative = inhibition” value was -20.8% (inactive).

Consider `COc1ccccc1NC(=O)COc1ccccc1C(=O)Nc1ccccc1`, for which the “activity change, negative = inhibition” value was -31% (inactive).

With `c1csc(-c2nc(NCC3CCCO3)c3ccccc3n2)c1` (stereo not given), the “activity change, negative = inhibition” value is -6.96% (inactive).

On to `O=S(=O)(c1ccc2c(c1)OCCO2)N1CCN(c2nc(-c3cccs3)nc3ccccc23)CC1`, for which the “activity change, negative = inhibition” value is -13.9% (inactive).

On to `COc1cc(OC)c2c(N)c(C#N)c(C(F)(F)C(F)(F)F)nc2c1`, for which the “activity change, negative = inhibition” value is 8.65% (inactive).

For `CCc1ccc(NC(=O)c2cnn3c(C(F)F)cc(C)nc23)cc1`, the “activity change, negative = inhibition” value was -7.13% (inactive).

Regarding `O=S(=O)(c1ccccc1Cl)N1CCN(c2nc(-c3cccs3)nc3ccccc23)CC1`, the “activity change, negative = inhibition” value is 1.96% (inactive).

As for `Cc1ccccc1S(=O)(=O)N1CCN(c2nc(-c3cccs3)nc3ccccc23)CC1`, the “activity change, negative = inhibition” value is 20% (inactive).

In the case of `CC(=O)Nc1ccc(NC(=O)COc2ccccc2C(=O)Nc2cccc(Cl)c2Cl)cc1`, the “activity change, negative = inhibition” value is -13.6% (inactive).

In the case of `Cc1ccc(NC(=O)COc2ccccc2C(=O)Nc2ccccc2)cc1Cl`, the “activity change, negative = inhibition” value is 2.52% (inactive).

As to `O=S(=O)(c1ccc2c(c1)OCCO2)N1CCN(c2nc(-c3ccccc3)nc3ccccc23)CC1`, the “activity change, negative = inhibition” value was 7.83% (inactive).

Take `Cc1ccc(S(=O)(=O)N2CCN(c3nc(-c4cccs4)nc4ccccc34)CC2)cc1`: the Potency entry is “inactive”.

On to `Cc1ccc(-c2nc(N3CCN(S(=O)(=O)c4ccc(F)cc4)CC3)c3ccc(Cl)cc3n2)cc1`, for which the “activity change, negative = inhibition” value was -6.45% (inactive).

Regarding `CC(C)(C)C(=O)OCCNc1nc(-c2ccccc2)nc2ccccc12`, the Potency is 39.8 µM (active).

For the molecule `COc1cccc(S(=O)(=O)N2CCN(c3nc(-c4cccs4)nc4ccccc34)CC2)c1`, the “activity change, negative = inhibition” value was 6.72% (inactive).

Take `COc1ccccc1OCC(=O)Nc1oc(-c2ccccc2)c(-c2ccccc2)c1C#N`: the “activity change, negative = inhibition” value was -5.84% (inactive).

In the case of `O=S(=O)(c1ccc(F)cc1)N1CCN(c2nc(-c3ccccc3)nc3cc(Cl)ccc23)CC1`, the “activity change, negative = inhibition” value is 19.5% (inactive).

In the case of `O=S(=O)(c1ccc(Cl)cc1)N1CCN(c2nc(-c3ccc(Cl)cc3)nc3ccccc23)CC1`, the “activity change, negative = inhibition” value is 20% (inactive).

Regarding `COc1ccc(-c2nc(N3CCN(S(=O)(=O)c4ccccc4)CC3)c3ccccc3n2)cc1`, the “activity change, negative = inhibition” value was 18.5% (inactive).

On to `O=C(Nc1cnn(Cc2ccc(F)cc2)c1)c1cnn2c(C(F)F)cc(-c3ccccc3)nc12`, for which the “activity change, negative = inhibition” value was -6.37% (inactive).

On to `Nc1nc(-c2ccccc2)c(N=Nc2ccc(Cl)cc2)s1`, for which the “activity change, negative = inhibition” value is -9.16% (inactive).

Regarding `CC(C)(C)c1ccc(S(=O)(=O)N2CCN(c3nc(-c4cccs4)nc4ccccc34)CC2)cc1`, the “activity change, negative = inhibition” value is 15.3% (inactive).

Take `N=c1c2c(-c3ccccc3)c(-c3ccccc3)n(Cc3ccco3)c2ncn1CCCn1ccnc1`: the “activity change, negative = inhibition” value was -8.82% (inactive).

For `O=S(=O)(c1ccc(Cl)cc1)N1CCN(c2nc(-c3ccc(F)cc3)nc3cc(Cl)ccc23)CC1`, the “activity change, negative = inhibition” value was 16.7% (inactive).

As to `N#Cc1ccc(S(=O)(=O)N2CCN(c3nc(-c4cccs4)nc4ccccc34)CC2)cc1`, the “activity change, negative = inhibition” value is -5.08% (inactive).

On to `COc1ccc(-c2nc(N3CCN(S(=O)(=O)c4ccc(F)cc4)CC3)c3ccccc3n2)cc1`, for which the “activity change, negative = inhibition” value is 14.6% (inactive).

For the molecule `O=S(=O)(c1ccc2ccccc2c1)N1CCN(c2nc(-c3cccs3)nc3ccccc23)CC1`, the “activity change, negative = inhibition” value was -5.05% (inactive).

Regarding `O=C(Nc1cc(Br)ccc1O)c1cnn2c(C(F)F)cc(C3CC3)nc12`, the “activity change, negative = inhibition” value is -28.3% (inactive).

For the molecule `O=S(=O)(c1ccccc1)N1CCN(c2nc(-c3ccc(F)cc3)nc3cc(Cl)ccc23)CC1`, the “activity change, negative = inhibition” value was 12.6% (inactive).

As to `O=C(COc1ccccc1C(=O)c1cnn(-c2ccccc2)c1)Nc1ccccc1`, the “activity change, negative = inhibition” value is -6.49% (inactive).
